A selection: hits, their analogues and other compounds. The true share with any hit is near 5.7%.
L3MBTL1 inh: qHTS Assay for the Inhibitors of L3MBTL1; Lethal(3)malignant brain tumor-like protein 1 (Homo sapiens), Q9Y468; AlphaScreen L3MBTL1–H3K9me1 peptide binding; Potency, µM (highest dose often 57.1 µM), without a hit: at the top dose activity, negative = inhibition, usual class: inhibitors; hit rate 0.66% among 230,000; note: potency is the fitted concentration of half-maximal effect; % is set by controls: 0 for no effect and ±100 for the full control effect; nearly all actives have a fitted effect of over 60% in size
Target sequence (Q9Y468 whole entry, looked up): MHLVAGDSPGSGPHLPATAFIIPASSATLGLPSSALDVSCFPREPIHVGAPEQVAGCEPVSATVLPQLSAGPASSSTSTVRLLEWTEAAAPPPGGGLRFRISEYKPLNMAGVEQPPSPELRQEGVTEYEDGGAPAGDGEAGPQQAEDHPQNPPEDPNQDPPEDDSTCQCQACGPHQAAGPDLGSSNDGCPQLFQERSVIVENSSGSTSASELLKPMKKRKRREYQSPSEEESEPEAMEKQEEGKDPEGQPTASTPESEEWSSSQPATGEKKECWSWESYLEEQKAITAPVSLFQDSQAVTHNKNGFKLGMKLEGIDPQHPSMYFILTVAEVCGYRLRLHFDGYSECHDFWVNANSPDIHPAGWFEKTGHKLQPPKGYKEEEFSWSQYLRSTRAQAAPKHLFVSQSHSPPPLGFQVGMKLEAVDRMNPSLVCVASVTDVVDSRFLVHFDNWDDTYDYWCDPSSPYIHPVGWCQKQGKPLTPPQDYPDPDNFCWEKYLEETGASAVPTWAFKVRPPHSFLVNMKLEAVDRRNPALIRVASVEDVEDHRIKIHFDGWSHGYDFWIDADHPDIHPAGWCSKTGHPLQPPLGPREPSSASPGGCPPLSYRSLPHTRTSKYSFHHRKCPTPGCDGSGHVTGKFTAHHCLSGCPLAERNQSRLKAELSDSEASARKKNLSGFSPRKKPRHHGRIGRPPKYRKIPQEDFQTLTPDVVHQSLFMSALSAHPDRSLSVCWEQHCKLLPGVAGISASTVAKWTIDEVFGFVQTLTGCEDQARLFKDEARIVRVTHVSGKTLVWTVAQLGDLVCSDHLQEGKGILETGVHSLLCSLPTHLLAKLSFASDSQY
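AlphaScreen assay: L3MBTL1 (50 nM final) was preincubated 30 min at room temperature with biotinylated H3(1-15)K9me1 peptide (75 nM final), then 30 min with library compounds; streptavidin donor and nickel chelate acceptor beads (10 ug/mL final) added, 30 min dark.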
KDM4E inh: qHTS Assay for Inhibitors of Human Jumonji Domain Containing 2E (JMJD2E); Potency, µM (highest dose often 57.1 µM), without a hit: at the top dose activity change, negative = inhibition, usual class: inhibitors; hit rate 1.6% among 230,000; JMJD2E catalytic domain, FDH-coupled NADH fluorescence (FDH is formaldehyde dehydrogenase); AID 2147, 2009; active = well fitted inhibition curve with a large enough effect, not every such curve was filed as active; inconclusive = small, poorly fitted or top-dose-only effect, or another doubt; inactive = no such curve, though single readings can be large or run the other way;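 note: potency is the fitted concentration of half-maximal effect; 0% = wells with enzyme and -100% = buffer wells without enzyme; nearly all actives have a fitted effect of over 50% in size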
PI5P4Ka inh: qHTS for Inhibitors of phosphatidylinositol 5-phosphate 4-kinase (PI5P4K); max response, %; hit rate 1.2% among 330,000; PI5P4Kalpha enzyme, ADP-Glo luminescence, 60 min; stronger effect = lower value; active = max response of -50% or lower; inconclusive = between -30% and -50%; inactive = -30% or higher; note: value at the top dose of about 77 µM; % is set by controls: 0 for no effect and ±100 for the full control effect
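Single end-point luminescence (ADP-Glo) quantified ADP from PI5P4Kalpha turnover; ATP 5 microM final, 1 h at RT, 0.1% CHAPS and 0.28 mM EGTA in HEPES pH 7.4.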
BAZ2B inh: qHTS Assay for Inhibitors of BAZ2B. Potency, µM (doses to about 114 µM), without a hit: at the highest dose activity change, negative = inhibition, most hits filed as inhibitors. AID 504333, 2011. Bromodomain adjacent to zinc finger domain protein 2B (Homo sapiens), Q9UIF8. AlphaScreen BAZ2B-H3K14Ac peptide displacement. hit rate 4.4% among 360,000; note: potency is the fitted concentration of half-maximal effect; % is set by controls: 0 for no effect and ±100 for the full control effect; nearly all actives have a fitted effect of over 60% in size
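Complex of BAZ2B and biotin-H3K14Ac (50 nM apiece) forms over 30 min at RT, then faces library compounds up to 110 uM for another 30 min; AlphaScreen beads added, 20 min dark incubation, luminescence read.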
HP1b chromo inh: HTS for Inhibitors of HP1-beta Chromodomain Interactions with Methylated Histone Tails; hit rate 0.56% among 390,000; AlphaScreen HP1-beta / biotin-H3K9me3 peptide binding; Potency, µM (top dose mostly 114 µM), without a hit: at the top dose activity change, negative = inhibition, actives largely listed as inhibitors; AID 540317, 2011; Chromobox protein homolog 1 (Homo sapiens), P83916; note: potency is the fitted concentration of half-maximal effect; nearly all actives have a fitted effect of over 70% in size
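HP1-beta protein (50 nM final) preincubated 30 min at room temperature with biotinylated H3(1-18)K9me3 peptide (50 nM) in PBS pH 7.4, 0.01% Tween-20, then compound added for 30 min. AlphaScreen streptavidin donor/nickel chelate acceptor beads (10 ug/mL final), 30 min dark, luminescence read.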
JMJD2A Tudor: qHTS Assay for Inhibitors of JMJD2A-Tudor Domain; Potency, µM (series often up to 114 µM), inactives show top-dose activity change, negative = inhibition, actives largely listed as inhibitors; Lysine-specific demethylase 4A (Homo sapiens), O75164; AlphaScreen JMJD2A-Tudor / H3K4me3 peptide binding; hit rate 4.4% among 390,000; note: potency is the fitted concentration of half-maximal effect; % is set by controls: 0 for no effect and ±100 for the full control effect; nearly all actives have a fitted effect of over 50% in size
The depositor's hits bear a star; ? = inconclusive; · = no result given; ! = a repeat was not active; [ ] = dose if it differs, or a comment. Unless noted, calls come from the whole dose curve; as a rule, active = well fitted inhibition curve with a large enough effect; inconclusive = small, poorly fitted or top-dose-only effect; inactive = no such curve, though single readings can be large or run the other way.

SMILES	L3MBTL1 inh	KDM4E inh	PI5P4Ka inh	BAZ2B inh	HP1b chromo inh	JMJD2A Tudor
Cc1ccc(S(=O)(=O)N2CCN(CC(=O)N/N=C\c3ccc(O)c(O)c3)CC2)cc1	·	15.8µM*	0.9	-24.3%	29.8%	-13.3%
C=CCn1c(SCC(=O)NC2CCCC2)nc2scc(-c3ccco3)c2c1=O	·	?	-83.4*	?	12.3%	-35.7%
Cc1cccc(NC(=O)C2CCCN(S(=O)(=O)c3c(C)[nH]c(=O)[nH]c3=O)C2)c1C (stereo unspecified)	·	·	·	-17.3%	31.2%	-10.3%
CCOc1ccc(CCNC(=O)c2cccc(-n3c(C)nc4cccnc43)c2C)cc1	·	·	·	-1.2%	43.8%	0.0%
Cc1c(Cl)cccc1NC(=O)Cn1c(CCC(=O)O)ccc1-c1cccs1	·	·	·	-23.3%	8.3%	-18.8%
O=c1c(N2CCc3ccccc3C2)csc2ccc(F)cc12	·	·	·	-16.7%	36.3%[57 µM]	-17.3%
CCC(=O)N1c2ccccc2CC1C(=O)NCc1ccc(CC)cc1 (stereo unspecified)	·	·	·	-11.8%	34.1%	8.9%
Cc1csc(NC(=O)CSc2ncc(-c3ccccc3)[nH]2)n1	-12.1%	-4.1%	7.4	50.1µM*	3.0%	-26.6%
Cc1cc(S(=O)(=O)NCC(C)C)ccc1OCC(=O)NCc1ccccn1	·	0.9%	-0.5	?	16.6%	22.4µM*
COc1ccc(OC)c(-n2c(=S)[nH]c3cc(C(=O)N4CCC(C(N)=O)CC4)ccc3c2=O)c1	5.4%	8.8%	0.6	0.1%	57.3%	15.8µM*
CCCC1(C(=O)OCC)NC(c2ccc(N(C)C)cc2)C2C(=O)N(c3ccccc3)C(=O)C21 (stereo unspecified)	-13.9%	3.2%	8.2	-37.9%	4.1%	?
COc1ccc(/C=C2/SC(c3ccc(C)cc3)=NC2=O)cc1OC	-1.5%	-11.4%	-19.2	-32.2%	?	50.1µM*
COCCCNCCCCOc1ccc(C)cc1[N+](=O)[O-]	6.4%	1.3%	-5.0	?	?	5.62µM*
Cc1cc(=O)[nH]c(N=N/C(=N/Nc2ccc(O)cc2)c2ccccc2)n1	·	3.3%	?	10µM*	?	56.2µM*
COc1ccc(C(=O)CCC(=O)Nc2ccc(N3CCCCC3)cc2)cc1OC	·	·	5.4	35.5µM*	?	?
CCc1cc(=O)oc2c(C)c(OCC(=O)NCC3CCC(C(=O)O)CC3)ccc12 (stereo unspecified)	1.3%	·	5.7	-10.8%[57.1 µM]	19.2%	-10.9%
Cc1ccc2cc(CN(Cc3cccs3)C(=O)c3ccco3)c3nnnn3c2c1C	8.1%	3.0%	·	13.7%	·	·
Cc1cc(C2=NNC(=NC3CC3)SC2)c(C)n1-c1c(C)n(C)n(-c2ccccc2)c1=O	1.2%	-8.9%	1.8	-10.6%	25.4%	-5.7%
CCNc1nc(NCc2ccc(F)cc2)c2cnn(C)c2n1	·	·	·	-12.4%	20.4%	50.1µM*
Cc1ccc(-n2nc(C)c(Sc3ccccc3[N+](=O)[O-])c2N)cc1	-19.8%	-5.8%	-18.5	35.5µM*	?	?
OC(CNCC1(N2CCCCC2)CCCCC1)COc1ccc(Cl)cc1Cl (stereo unspecified)	-2.0%	?	10.4	-30.9%	?	2.82µM*
N#Cc1c(N2CCCC(O)C2)nc(N)c2c(N)nc3c(c12)CC(=O)N3C12CC3CC(CC(C3)C1)C2 (stereo unspecified)	?	?	·	?	?	56.2µM*
COc1ccc(C(=O)c2nc3c(n2O)CCCC3)cc1OC	·	-11.4%	6.8	-27.3%	1.2%	50.1µM*
CC1(c2nnc(Cc3ccccc3)o2)CC(c2cccc(F)c2)=NO1 (stereo unspecified)	6.8%	·	-2.2	1.9%	37.7%	-6.3%
O=C(O)/C(=C\c1ccc(Cl)c([N+](=O)[O-])c1)c1ccc(S(=O)(=O)N2CCCCC2)s1	-23.5%	-5.3%	-23.7	?	-1.5%	?
SMILES	L3MBTL1 inh	KDM4E inh	PI5P4Ka inh	BAZ2B inh	HP1b chromo inh	JMJD2A Tudor
CC(C)N(C(=O)[C@H]1C[C@H](CC(=O)NC(C)(C)C)C(=O)N2CCc3c([nH]c4cc(-c5ccco5)ccc34)[C@]12C)C(C)C	-9.0%	·	-25.5	·	?	50.1µM*
CC1=CC(C)(C)NC(=S)N1c1cccc2ccccc12	-4.3%	8.9%	3.7	-3.1%	30.3%	6.2%
COc1ccc(-c2nc3c(C#N)c[nH]n3c2NC2CCCCC2)c(OC)c1	·	·	·	-8.0%	12.8%	-12.6%
COc1ccccc1C(=O)Nc1ccc(N2CCCCC2)cc1	·	-2.4%	-1.3	?	?	56.2µM*
CCC(C)OC(=O)/C(C#N)=C\c1ccc(-c2ccccc2Cl)o1 (stereo unspecified)	·	·	·	-1.4%	28.2%	-17.3%
Cc1ccc(CNC(=O)COC(=O)c2nc(-c3ccccc3)oc2C)cc1	-0.6%	·	-5.5	-9.4%	14.0%	-3.3%
CC(=O)NS(=O)(=O)c1ccc(NC(=S)Nc2ccccc2)cc1	3.2%	·	-8.0	-3.7%	50.2%	8.6%
CCN1CCN(Cc2ccc(NC(=O)c3ccc(C)c(NC(=O)c4ccno4)c3)cc2C(F)(F)F)CC1	·	-2.2%	-16.8	-15.3%	37.4%	-20.1%
COc1cc(/C=C2\SC(N)=NC2=O)cc(Br)c1O	2.3%[2.29 µM]	·	-70.5*	?	1.5%	-25.6%
CCC(=C(c1ccc(OC)cc1)c1ccc(OC)cc1)c1cn(CC(O)CN(CCO)CCO)c2ccccc12 (stereo unspecified)	-20.1%	?	32.0	35.5µM*	-5.7%	44.7µM*
CC(=O)C[C@H](O)CC(=O)[C@@H]1OC(=O)CCCCCc2ccccc21	6.2%	·	10.5	·	57.7%	-13.7%
CCC1CCCCN1C(=O)Cn1c(=O)n(-c2ccccc2C(F)(F)F)c(=O)c2c(C)c(C(=O)N(C)C)sc21 (stereo unspecified)	·	·	·	5.2%	25.9%	2.3%
CCCNc1nc(C)c(C(C)=O)cc1C#N	·	-5.6%	1.4	50.1µM*	31.6%	-6.6%
Oc1c(/C=C/C=C/C=Nc2ccccc2)sc(=S)n1Cc1ccccc1	?	?	-79.3*	?	?	?
O=C(O)CSc1nnc(CNc2ccc(F)cc2)n1-c1ccccc1	·	-1.8%	-16.4	79.4µM*	74.1%	-16.1%
Fc1ccc(SCCc2ccncc2)cc1	2.1%	-4.9%	0.6	22.4µM*!	29.0%	-6.5%
CCCCCCCCCCCCC/C=C/[C@@H](O)[C@H](CO)NC(=O)CCCCCCCCCCCCCCC	·	0.2%	·	·	·	·
CCOc1ccc(CNC(=O)CN2C(=O)CSc3c2c(C)nn3-c2ccccc2)cc1	·	·	·	-21.2%	56.8%	-13.0%
COc1ccc2cc(C(=O)C3CCCN(C(=O)c4cnn(C(C)C)c4)C3)ccc2c1 (stereo unspecified)	·	·	-9.8	-21.8%	4.5%	17.8µM*
O=C1NC(=S)S/C1=C1\Sc2ccccc2N1CCCS(=O)(=O)O	-23.6%	-7.3%	-19.6	?	?	17.1%[11.4 µM]

High-throughput results (PubChem)
